# From publication PMC7862700, “An all-to-all approach to the identification of sequence-specific readers for epigenetic DNA modifications on cytosine”
# Legend:
# Assay in all cases: DAPPL (digital affinity profiling via proximity ligation, sequencing); 10 mM Tris-HCl pH 7.5, 50 mM NaCl, 1 mM DTT, 4% glycerol, room temperature, 30 min; GST-TFs on glutathione beads, 16-mer random dsDNA library, 0.1% formaldehyde crosslink after washing; high values mean tight binding
# Conditions in all cases: protein: recombinant; tags: N-terminal GST; dsDNA, one strand shown
# FLI1 = target: T1, FLI1 (Homo sapiens, UniProt Q01543 1-452)
# T1 sequence: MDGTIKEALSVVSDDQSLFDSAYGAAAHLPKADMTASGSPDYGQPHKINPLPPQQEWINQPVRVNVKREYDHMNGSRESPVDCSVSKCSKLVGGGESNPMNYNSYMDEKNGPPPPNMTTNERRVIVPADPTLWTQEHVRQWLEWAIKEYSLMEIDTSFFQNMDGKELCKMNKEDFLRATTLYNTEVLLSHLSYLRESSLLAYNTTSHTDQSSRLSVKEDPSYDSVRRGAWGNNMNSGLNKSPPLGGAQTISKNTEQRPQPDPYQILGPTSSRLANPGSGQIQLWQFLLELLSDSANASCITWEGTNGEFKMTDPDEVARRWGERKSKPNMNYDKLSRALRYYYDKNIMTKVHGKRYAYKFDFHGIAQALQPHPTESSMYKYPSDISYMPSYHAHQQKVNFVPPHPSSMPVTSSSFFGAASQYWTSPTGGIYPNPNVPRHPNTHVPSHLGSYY
# Method in brief: (§1)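 Binding signal is given per hexamer as its read frequency for a factor divided by its frequency in the tag-only sample. GST-fused human transcription factors were expressed in yeast, captured on glutathione beads, barcoded with DNA and pooled with that sample, then incubated with 200 nmole of a 16-mer random double-stranded DNA library in Tris/NaCl/DTT/glycerol buffer for 30 min at room temperature. The pools were then washed, crosslinked, proximity-ligated, amplified by PCR and sequenced on an Illumina NextSeq500.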
# ELK1 = target: T2, ELK1 (Homo sapiens, UniProt P19419 1-428)
# T2 sequence: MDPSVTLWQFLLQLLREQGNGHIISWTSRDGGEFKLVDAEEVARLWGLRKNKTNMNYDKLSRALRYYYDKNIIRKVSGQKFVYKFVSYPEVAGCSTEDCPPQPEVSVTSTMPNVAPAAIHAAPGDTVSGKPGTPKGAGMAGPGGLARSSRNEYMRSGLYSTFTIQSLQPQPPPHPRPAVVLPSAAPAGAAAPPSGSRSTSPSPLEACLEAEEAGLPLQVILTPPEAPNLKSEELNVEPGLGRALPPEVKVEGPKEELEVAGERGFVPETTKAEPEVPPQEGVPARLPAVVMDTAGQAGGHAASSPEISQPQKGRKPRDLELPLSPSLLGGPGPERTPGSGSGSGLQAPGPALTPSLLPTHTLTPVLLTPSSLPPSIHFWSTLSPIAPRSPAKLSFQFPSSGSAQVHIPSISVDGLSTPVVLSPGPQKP
# Method in brief: as §1
# GABPA = target: T3, GABPA (Homo sapiens, UniProt Q06546 1-454)
# T3 sequence: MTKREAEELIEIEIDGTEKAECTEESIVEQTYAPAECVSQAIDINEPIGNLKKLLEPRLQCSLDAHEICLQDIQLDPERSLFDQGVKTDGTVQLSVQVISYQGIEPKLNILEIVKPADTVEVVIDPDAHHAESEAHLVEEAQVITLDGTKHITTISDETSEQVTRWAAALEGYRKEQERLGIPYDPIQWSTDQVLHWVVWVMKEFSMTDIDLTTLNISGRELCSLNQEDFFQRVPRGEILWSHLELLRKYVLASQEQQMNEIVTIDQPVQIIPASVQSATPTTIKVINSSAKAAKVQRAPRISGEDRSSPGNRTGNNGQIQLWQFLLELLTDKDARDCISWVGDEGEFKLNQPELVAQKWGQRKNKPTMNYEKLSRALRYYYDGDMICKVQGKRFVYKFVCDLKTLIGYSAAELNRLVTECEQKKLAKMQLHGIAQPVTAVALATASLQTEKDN
# Method in brief: as §1
# ERG = target: T4, ERG (Homo sapiens, UniProt P11308 1-479)
# T4 sequence: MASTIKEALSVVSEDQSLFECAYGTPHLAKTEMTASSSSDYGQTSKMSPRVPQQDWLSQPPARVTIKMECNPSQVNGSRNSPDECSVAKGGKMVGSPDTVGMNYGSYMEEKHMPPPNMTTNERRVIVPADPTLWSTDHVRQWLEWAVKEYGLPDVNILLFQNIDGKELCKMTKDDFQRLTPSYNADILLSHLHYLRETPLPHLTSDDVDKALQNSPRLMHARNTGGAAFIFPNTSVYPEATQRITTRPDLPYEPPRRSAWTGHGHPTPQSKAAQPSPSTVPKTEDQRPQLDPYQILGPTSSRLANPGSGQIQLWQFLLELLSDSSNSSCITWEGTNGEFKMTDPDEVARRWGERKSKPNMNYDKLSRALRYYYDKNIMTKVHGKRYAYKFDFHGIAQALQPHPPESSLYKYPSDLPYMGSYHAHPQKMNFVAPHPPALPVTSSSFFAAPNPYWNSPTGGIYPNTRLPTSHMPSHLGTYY
# Method in brief: as §1
# ELF1 = ELF1 (Homo sapiens, UniProt P32519 1-619)
# Sequence of ELF1 (P32519 whole entry): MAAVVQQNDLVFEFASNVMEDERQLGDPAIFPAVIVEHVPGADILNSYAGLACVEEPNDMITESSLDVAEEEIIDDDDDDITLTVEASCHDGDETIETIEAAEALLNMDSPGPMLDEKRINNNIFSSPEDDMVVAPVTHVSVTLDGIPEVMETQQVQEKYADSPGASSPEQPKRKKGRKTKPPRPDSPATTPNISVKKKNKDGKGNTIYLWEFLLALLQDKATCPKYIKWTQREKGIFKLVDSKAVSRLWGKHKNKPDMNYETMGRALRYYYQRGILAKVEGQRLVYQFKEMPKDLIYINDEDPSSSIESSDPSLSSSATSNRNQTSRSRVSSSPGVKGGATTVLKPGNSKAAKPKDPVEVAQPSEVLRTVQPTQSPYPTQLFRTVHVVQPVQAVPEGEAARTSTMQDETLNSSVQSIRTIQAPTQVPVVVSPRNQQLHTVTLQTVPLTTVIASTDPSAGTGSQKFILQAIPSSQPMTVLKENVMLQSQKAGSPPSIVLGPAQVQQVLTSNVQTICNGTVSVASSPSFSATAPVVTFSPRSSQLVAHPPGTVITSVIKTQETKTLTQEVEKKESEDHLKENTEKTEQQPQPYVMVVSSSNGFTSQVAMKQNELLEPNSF
# Method in brief: as §1
# EHF = target: T5, EHF (Homo sapiens, UniProt Q9NZC4 1-300)
# T5 sequence: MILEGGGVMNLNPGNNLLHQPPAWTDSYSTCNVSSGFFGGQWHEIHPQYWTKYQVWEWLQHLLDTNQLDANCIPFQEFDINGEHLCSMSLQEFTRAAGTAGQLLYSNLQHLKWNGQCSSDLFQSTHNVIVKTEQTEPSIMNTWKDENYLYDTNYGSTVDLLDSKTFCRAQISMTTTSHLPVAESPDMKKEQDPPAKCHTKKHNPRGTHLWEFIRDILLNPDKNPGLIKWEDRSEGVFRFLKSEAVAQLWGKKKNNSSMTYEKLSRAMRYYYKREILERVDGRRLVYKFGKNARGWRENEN
# Method in brief: as §1
# SPI1 = SPI1 (Homo sapiens, UniProt P17947 1-270)
# Method in brief: as §1
# SPIB = SPIB (Homo sapiens, UniProt Q01892 1-262)
# Sequence of SPIB (Q01892 whole entry): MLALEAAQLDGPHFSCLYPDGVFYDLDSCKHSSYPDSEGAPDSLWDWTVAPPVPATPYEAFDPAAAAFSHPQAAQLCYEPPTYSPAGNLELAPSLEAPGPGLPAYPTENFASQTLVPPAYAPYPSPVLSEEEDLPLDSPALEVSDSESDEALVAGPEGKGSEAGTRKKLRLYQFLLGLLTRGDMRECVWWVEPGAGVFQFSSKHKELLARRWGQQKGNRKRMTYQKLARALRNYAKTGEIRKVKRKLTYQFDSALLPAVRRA
# Method in brief: as §1
# ELK3 = target: T6, ELK3 (Homo sapiens, UniProt P41970 1-407)
# T6 sequence: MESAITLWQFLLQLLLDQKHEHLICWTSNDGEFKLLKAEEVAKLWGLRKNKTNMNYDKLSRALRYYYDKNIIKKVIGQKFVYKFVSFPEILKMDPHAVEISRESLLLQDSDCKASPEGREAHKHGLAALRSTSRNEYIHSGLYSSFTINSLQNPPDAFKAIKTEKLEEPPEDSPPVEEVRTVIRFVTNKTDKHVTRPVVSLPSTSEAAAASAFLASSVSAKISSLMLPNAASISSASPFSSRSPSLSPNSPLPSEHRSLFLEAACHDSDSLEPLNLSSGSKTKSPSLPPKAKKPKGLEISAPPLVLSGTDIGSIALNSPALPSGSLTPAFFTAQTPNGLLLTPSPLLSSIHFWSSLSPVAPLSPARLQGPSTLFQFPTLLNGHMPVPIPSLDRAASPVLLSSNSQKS
# Method in brief: as §1
sequence,measurement,setting,value
CTTAGC,binding signal,FLI1,"1.22 fold enrichment (6-mer frequency, TF over GST control)"
same,binding signal,ELK1,"1.17 fold enrichment (6-mer frequency, TF over GST control)"
same,binding signal,GABPA,"1.26 fold enrichment (6-mer frequency, TF over GST control)"
same,binding signal,ERG,"1.22 fold enrichment (6-mer frequency, TF over GST control)"
same,binding signal,ELF1,"1.22 fold enrichment (6-mer frequency, TF over GST control)"
same,binding signal,EHF,"1.25 fold enrichment (6-mer frequency, TF over GST control)"
same,binding signal,SPI1,"1.21 fold enrichment (6-mer frequency, TF over GST control)"
same,binding signal,SPIB,"1.21 fold enrichment (6-mer frequency, TF over GST control)"
same,binding signal,ELK3,"1.22 fold enrichment (6-mer frequency, TF over GST control)"
